Experimental data: the supplement of paper PMC9477273

Tested on: DRIVER-selected RNA biosensor (aptazyme) pool
Assay: maximum fold change of ribozyme cleavage across biosensor pool versus no-compound control; higher = stronger biosensor response (ligand inhibits cleavage)
Settings: 10 µM
In short: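 CleaveSeq on a pool of 1,730 array-resynthesized ribozyme biosensors, T7-transcribed at 37°C for 15–30 min with 9 mM rNTPs and one compound at 10 µM (added from 10x DMSO stock), then reverse-transcribed at 50°C. Cleaved and uncleaved products were PCR-barcoded and counted by Illumina sequencing. Fold change of cleavage is the ratio of cleaved:uncleaved read fractions against a no-compound condition, corrected with reference sequences; the value is the maximum over all biosensors.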

Structure (SMILES)	maximum fold change
C=Cc1ccc(Cn2c(C(=O)O)c(CNCc3ccco3)c3ccc(C)cc32)cc1	2.45
O=C(Cn1ncc2c1-c1ccccc1OC2)N1CCC(Cc2ccccc2)CC1	3.52
COc1ccc(C=C2C(=O)c3ccccc3C2=O)c(C)c1	2.53
COc1ccc(/C=c2\s/c(=C/C(=O)c3ccc(C)cc3)[nH]c2=O)cc1OC	2.47
CCc1nc2ccc(C(=O)NCCc3ccco3)cc2nc1CC	2.69
CC1=[N+](CCCS(=O)(=O)O)SC2C=CC(Cl)=CC12 (stereo not given)	1.77
CN(Cc1ccccc1)C(=O)CCc1nc(CN2CCN(C(=O)c3noc4c3CCCC4)CC2)no1	4.1
CCOC(=O)c1sc2nc(C)nc(NCc3ccccc3OC)c2c1C	4.59
Cc1ccc(C(=O)N(Cc2ccccc2)c2ccccn2)cc1	2.65
C=Cc1ccc(Cn2c(C)c(CNCc3ccc(CC)cc3)c(C(=O)O)c2C)cc1	3.37
CC(=O)c1c(C)[nH]c2ccccc2c1=O	2.03
O=S(=O)(NCc1ccccn1)c1ccc(Br)cc1Br	1.99
O=C(CSc1nnc(-c2ccc(Cl)s2)o1)N1CCOCC1	3.21
CCOC(=O)N1CCN(c2cnn(-c3nc4ccccc4s3)c(=O)c2Cl)CC1	3.21
Cc1nc(NC(=N)NC(=O)CCN2C(=O)c3ccccc3C2=O)nc2ccccc12	8.2
O=C(c1cc(-c2ccccc2)n[nH]1)N1CCc2ccccc2C1	4.06
COc1ccc(OC)c(/C=C2/N=C(c3cccc(Cl)c3Cl)OC2=O)c1	4.84
CCOC(=O)/C(=CC=CN1CCOCC1)/C(=O)C	1.94
CCCCOc1ccc(CNC2=NS(=O)(=O)C(c3ccc(C(C)C)cc3)=C2C)cc1	3.52
O=C(c1ccccc1O)N1CCOCC1	1.99
CCOc1ccccc1-n1cc2c(c1-c1cccc(C)c1)c(=O)n(C)c(=O)n2C	1.83
C=CCNC(=O)/C(C#N)=C/c1c(Oc2ccccc2)nc2ccccn2c1=O	9.03
CCOC(=O)c1ccc(-c2sc3nc(N4CCOCC4)c4c(c3c2N)CC(C)(C)OC4)o1	2.03
COc1ccc2c(c1)c(C(=O)O)c(C)n2CCc1ccc(OC)c(OC)c1	2.38
COc1ccc(cc1C1=N/C(=CNc2ccccn2)/C(=O)O1)Cl	6.85
CCN1CCCC1CNC(=O)CS(=O)(=O)Cc1nc(-c2ccc(C)cc2)oc1C (stereo not given)	2.2
CC(NC(=O)C1CCC(CNS(=O)(=O)c2ccccc2)CC1)c1ccccc1 (stereo not given)	2.1
CCN1CCN(C(=O)c2ccc(Cn3c(SCc4ccccc4F)nc4ccncc43)cc2)CC1	2.65
COc1cccc(C(=O)/C=C2/Nc3ncc(Br)cc3NC2=O)c1	5.23
Cn1c(=O)c2c(-c3ccc(Cl)cc3)n(C3CCCCC3)cc2n(C)c1=O	2.62
